High-throughput results as filed in PubChem.
Shown are actives, neighbours in structure and some others; about 2.5% of the full set was active somewhere.
Dyrk1A ADPGlo = rat Dyrk1A kinase inhibitors, primary screen, biochemical, single point, plate reader. Dual specificity tyrosine-phosphorylation-regulated kinase 1A (Rattus norvegicus), Q63470. ADP-Glo luminescence, NFATc1 peptide. inhibition, % at 12.5 µM. hit rate 0.43% among 310,000; in the data active = inhibition above about 50%;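 also: plate controls were vehicle with enzyme for no effect and no enzyme for full effect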
HSF1 activator = HSF-1 activators, primary screen, NIH3T3-HGL cells, MG132 stress, luminescence, single point; hit rate 1.7% among 300,000; NIH3T3-HGL HSF-1 luciferase reporter, 8 h; 100% = twice DMSO control signal; activation, % at 9 µM;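 active = mean replicate activation of at least 50% with a set share of replicates each reaching 50%; inconclusive = only one of those two conditions met; inactive = mean below 50% and too few replicates reaching it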;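 also: 0% = median of the neutral control wells and 100% = twice that signal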
GC-B act = human GC-B receptor activators, primary screen, HEK293 GC-B cells, cGMP TR-FRET, EC30 CNP | 0% at EC30 CNP, 100% saturating CNP | activation, % at 10 µM | hit rate 0.11% among 370,000 | Atrial natriuretic peptide receptor 2 (Homo sapiens), P20594 | AID 1920062, 2024;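 active = activation at 10 µM reaching about 35% in either raw or pattern-adjusted values, limit read from the data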
Target sequence (P20594 whole entry, looked up): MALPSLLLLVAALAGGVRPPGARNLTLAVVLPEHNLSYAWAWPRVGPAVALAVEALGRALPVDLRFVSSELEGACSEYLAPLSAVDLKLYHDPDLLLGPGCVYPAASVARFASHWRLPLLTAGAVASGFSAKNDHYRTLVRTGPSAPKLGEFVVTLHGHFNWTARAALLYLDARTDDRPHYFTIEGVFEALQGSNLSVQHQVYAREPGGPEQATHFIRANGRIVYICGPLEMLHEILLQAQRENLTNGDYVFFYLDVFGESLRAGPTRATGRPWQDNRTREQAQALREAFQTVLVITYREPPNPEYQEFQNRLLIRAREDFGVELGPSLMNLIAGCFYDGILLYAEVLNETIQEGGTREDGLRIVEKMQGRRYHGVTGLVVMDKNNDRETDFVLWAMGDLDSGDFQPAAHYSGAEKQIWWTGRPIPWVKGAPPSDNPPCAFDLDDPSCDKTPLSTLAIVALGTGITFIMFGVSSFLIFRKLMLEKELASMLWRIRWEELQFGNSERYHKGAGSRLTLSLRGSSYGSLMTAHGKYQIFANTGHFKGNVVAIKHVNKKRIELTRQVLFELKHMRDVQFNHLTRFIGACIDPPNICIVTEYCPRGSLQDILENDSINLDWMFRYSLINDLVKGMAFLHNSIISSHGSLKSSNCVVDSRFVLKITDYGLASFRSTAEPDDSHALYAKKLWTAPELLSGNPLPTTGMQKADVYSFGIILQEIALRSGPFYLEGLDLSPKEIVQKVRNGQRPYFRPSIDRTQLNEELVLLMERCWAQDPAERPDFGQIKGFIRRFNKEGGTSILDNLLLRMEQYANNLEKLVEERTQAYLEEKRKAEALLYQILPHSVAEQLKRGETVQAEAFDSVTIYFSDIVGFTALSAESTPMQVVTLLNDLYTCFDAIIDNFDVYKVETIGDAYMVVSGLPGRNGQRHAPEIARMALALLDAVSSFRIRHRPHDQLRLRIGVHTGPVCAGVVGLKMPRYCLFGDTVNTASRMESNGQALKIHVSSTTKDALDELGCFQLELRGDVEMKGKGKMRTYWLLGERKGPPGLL
aDG glyco up = activators of alpha-DG glycosylation, primary screen, uHTS, Pro5-aDG cells, AlphaScreen | alpha-DG glycosylation AlphaScreen (IIH6); 0% Pro5, 100% B10-LARGE cell signal | activation, % at 10 µM | hit rate 0.22% among 360,000;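 active = activation of at least 8% versus controls, or a plate z-score of at least 8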;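 also: Pro5 are CHO cells carrying HIG-tagged alpha-DG that lacks glycosylation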
HSF1 inhib = HSF1 inhibitors in luciferase reporter cells, primary screen, cell-based, NIH3T3, luminescence; NIH3T3-HGL HSE-luciferase, MG132-induced, luminescence 8 h; stronger effect = lower value; activity change, negative = inhibition, % at 7.5 µM (by protocol); hit rate 0.77% among 300,000;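 active = more than half of replicate wells show activity change below -50%, luminescence cut by over half; inconclusive = some wells, but at most half, below -50%; inactive = no replicate well below -50%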;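 also: luciferase reports HSF-1 transcriptional activity via heat shock element; 0% = median of DMSO wells and -100% = zero luminescence signal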
NPR1 activator = GC-A stimulated cGMP production enhancers – HEK293 GC-A cells, cGMP TR-FRET, EC30 ANP, primary screen | AID 1671463, 2021 | 0% at EC30 ANP, 100% saturating ANP | hit rate 0.14% among 370,000 | activation, % at 10 µM; in the data active = activation above about 40%
The depositor's hits bear a star; ? = inconclusive; nt = no result given.

SMILES	Dyrk1A ADPGlo	HSF1 activator	GC-B act	aDG glyco up	HSF1 inhib	NPR1 activator
O=C(CCCc1ccccc1)NC12CC3CC(CC(C3)C1)C2	14.4	69.2*	-7.3	0.1	22.7	1.3
O=C(Nc1ccc(F)cc1F)Nc1ccc(F)cc1F	0.8	33.5	1.0	-0.1	6.3	3.2
CSc1ncccc1C(=O)OCC(=O)c1ccc(Br)s1	-62.7	46.7	-3.1	-0.5	2.9	-0.7
COc1ccc(Nc2nc(N)nc(CSc3nnc(N)s3)n2)cc1	-1.4	37.2	2.3	-0.2	11.5	-6.8
CS(=O)(=O)Nc1cccc(-c2cc(NC=O)c3ncc(-c4ccc(F)cc4)n3c2)c1	nt	nt	3.3	0.3	nt	-8.8
Cc1nc(SCC(=O)NCC2CCCO2)nc(C)c1C (stereo unspecified)	-8.3	nt	2.1	0.1	nt	-1.7
Cc1nn(Cc2ccccc2Cl)c(C)c1NC(=O)NC12CC3CC(CC(C3)C1)C2	7.2	10.9	1.8	0.1	-2.3	2.6
CC(NC(=O)/C=C/c1ccco1)c1nc2ccccc2n1Cc1ccccc1F (stereo unspecified)	1.6	64.8*	5.3	0.0	33.2	1.5
Cc1cc(N2CCCC2)c(F)cc1/C=C\[N+](=O)[O-]	-2.6	207.1*	-0.4	-0.6	160.0	-0.4
COC(=O)c1sccc1NC(=O)Nc1ccccc1F	9.3	58.3*	3.2	-0.4	22.3	-0.6
O=S(=O)(NCc1ccc(C(F)(F)F)cc1)c1ccc(-n2cnnn2)cc1	-2.4	-93.0	0.9	-0.2	-90.3*	2.4
CC(O/N=C\c1ccccc1O)C(=O)Nc1ccccc1C(=O)N1CCOCC1 (stereo unspecified)	-5.4	-68.6	2.5	-0.1	-57.6*	-0.9
Nc1ccc2c(c1)Cc1cc([N+](=O)[O-])ccc1-2	6.7	23.4	-5.5	0.3	-5.0	11.0
CCOC(=O)CC1NCCc2c1[nH]c1ccc(OC)cc21 (stereo unspecified)	-6.3	57.8*	-2.7	0.1	16.3	-5.2
C=CCNc1nc(=S)[nH]c2cc(OC)c(OC)cc12	3.3	-0.2	37.4*	0.2	-11.7	41.1*
Clc1ccc2nc(N3CCCCC3)sc2c1	-3.0	55.5*	-4.8	-0.1	20.6	1.8
CCn1c(SC)nnc1C1CCCN(CC(=O)Nc2ccccc2N2CCOCC2)C1 (stereo unspecified)	2.0	67.0*	-0.3	0.0	14.5	2.2
Cc1ccc(NC(=O)CN(C)C2CCCCC2)cc1Cl	nt	-84.4	0.1	0.3	-81.7*	-5.0
CCOc1ccc(N2CC(C(=O)NCCc3c[nH]c4ccc(C)cc34)CC2=O)cc1 (stereo unspecified)	-3.0	-64.0	2.4	0.0	-57.6*	-4.1
CCn1c(C)nc2cc(-c3nc4n(n3)Cc3ccccc3-4)ccc21	16.7	-93.2	nt	0.2	-93.2*	nt
O=C(COC(=O)Cc1ccccc1F)Nc1ccccc1[N+](=O)[O-]	nt	nt	2.9	-0.1	nt	-0.4
COc1ccccc1CNCC(c1ccccc1)c1ccccc1	-6.3	61.0*	-17.2	0.2	25.2	-25.4
CN1CCN(S(=O)(=O)c2cccc(C(=O)N(Cc3nnc(-c4ccccc4Cl)o3)C3CC3)c2)CC1	5.0	9.6	0.3	0.6	5.9	0.8
COc1ccc(C(=O)N/C=C/n2cnc3cc(C(F)(F)F)ccc32)cc1	-11.6	3.3	-6.7	0.0	-4.0	-4.8
CCCN(Cc1ccccc1)C(=S)NC(=O)c1ccccc1[N+](=O)[O-]	nt	-67.5	3.2	0.5	-59.6*	0.8
SMILES	Dyrk1A ADPGlo	HSF1 activator	GC-B act	aDG glyco up	HSF1 inhib	NPR1 activator
O=C(NCCc1ccccc1)C(c1cccs1)N(C(=O)CCl)c1ccc(Cl)cc1 (stereo unspecified)	nt	-95.7	-14.5	-0.3	-95.3*	-46.5
CSCCC(NC(=O)CCC(=O)OCC(=O)[C@@]1(O)CCC2[C@@H]3CCC4=CC(=O)C=C[C@]4(C)C3[C@@H](O)C[C@@]21C)C(=O)O (stereo partly specified)	2.8	-59.3	-2.0	-0.1	-51.7*	0.5
O=C(/C=C/c1cccc([N+](=O)[O-])c1)NC(=S)Nc1cccc(NC(=O)c2ccccc2Cl)c1	-3.0	60.5*	6.5	-0.3	38.0	-3.9
O=S(=O)(c1cc(Cl)ccc1Cl)N1CC2CCCN2c2ccc(C(F)(F)F)cc21 (stereo unspecified)	-0.4	70.4*	1.1	0.0	24.8	-1.3
CCOc1cc(/C=C2/C(=O)ON=C2C)ccc1OCc1ccc(F)cc1	-6.4	62.6*	35.3*	0.6	22.2	42.3*
O=C(Cc1ccc(Cl)cc1)Nc1ccccc1Sc1ccccc1	-1.9	19.6	-2.3	0.3	7.4	-4.2
CC(=O)N(/N=C1\Sc2ccccc2C1=O)c1ccccc1C	-4.3	26.5	0.9	0.0	16.7	4.0
Cc1cccc(C)c1OCC(=O)N/N=C/C=C/c1ccco1	8.3	81.3*	-4.2	-0.2	63.1	-2.2
S=c1[nH]nc(CNc2cccc(Cl)c2)o1	-3.7	31.3	-2.2	-0.2	2.2	1.4
COc1ccccc1C(=O)Nc1nc2cc3c(cc2s1)OCCO3	-5.7	0.9	nt	0.1	-2.6	nt
CC(NC(=O)COc1ccc(Br)cc1)C(=O)O (stereo unspecified)	-10.8	0.9	-2.1	-0.3	-3.3	5.1
O=C(COC(=O)c1ccccc1)NC12CC3CC(CC(C3)C1)C2	-5.6	nt	0.5	0.1	nt	0.6
O=C(c1ccco1)N1CCN(C(=O)N2CCOCC2)CC1	-0.9	71.4*	2.7	-0.1	29.9	0.9
CCOc1ccc(N=Nc2c(=O)[nH]n3c(=O)cc(C)[nH]c23)cc1	8.0	-7.1	-7.8	-0.1	-1.6	-15.1
Cc1ccc(C(c2c(C)nn(-c3ccccc3)c2N)c2c(C)nn(-c3ccccc3)c2N)cc1	3.3	92.7*	-0.7	-0.2	68.0	4.7
C/C=C/Cn1c(N(C)Cc2ccccc2)nc2c1c(=O)[nH]c(=O)n2C	-2.3	6.6	6.4	0.0	0.0	7.9
Cc1ccc(NC(=O)Nc2ccc([N+](=O)[O-])cc2)nc1	-5.3	10.9	0.1	-0.2	5.2	-0.3
Cc1nc2ccccn2c1C(=O)NN	-2.3	0.9	1.7	-0.1	-3.3	1.0
Cc1ccccc1NC1=C(Cl)C(=O)N(C2CCCCC2)C1=O	0.8	1.0	-0.2	0.0	-2.6	9.7
Cn1cc(C(=O)N/N=C/c2cc(Br)cs2)c2ccccc21	nt	60.3*	nt	nt	19.8	nt
